The structures appear in SMILES notation. The whole screen tested about 300,000 compounds, of which about 37,000 (12%) were called active. What follows is part of a selection rich in actives, with near analogues and random picks from the rest. A number with no mark means an inactive call. No stated cut-off is given here; in the data, active means max response mostly above about 13% (no sharp cut-off); inactive means mostly below about 14%.

This test is described as follows: Cycloheximide Counterscreen for Small Molecule Inhibitors of Shiga Toxin. Further: read at 38.3 µM for the half of the compounds with a filed dose; 0% is about no effect. Particulars: cell reporter, cycloheximide protein synthesis inhibition counterscreen; hits give high values.
For `Cc1ccccc1N1CCN(S(=O)(=O)c2ccc3ccccc3c2)CC1`, the max response was -1.83%.
The figure for `COc1ccc(C(=O)N2CCc3cc(OC)c(OC)cc3C2c2cccc([N+](=O)[O-])c2)cc1` (stereo not given) is 0.684%.
With `Cc1cccc(OCc2ccc(C(=O)Nc3ccc(F)cc3)cc2)c1`, the max response is -3.2%.
The result for `Cc1cccc(-n2cnc(C(=O)NNC(=S)Nc3ccccc3)c2)n1` reads -0.715%; that for `CC(=O)N1CC[n+]2c(-c3ccc([N+](=O)[O-])cc3)csc21`, 6.33%.
The result for `CCn1c(SCC(=O)Nc2nccs2)nnc1-c1ccco1` reads -4.57%; that for `COC(=O)CSc1nc(C)c2ccc(OC)cc2n1`, 42.7% (active); that for `COc1ccccc1NC(=O)CSc1nc2sc3c(c2c(=O)n1-c1ccccc1)CCN(C)C3`, 33.2% (active).
As to `Cc1ccc(Nc2nc(-c3ccc(O)cc3O)cs2)nc1`, the max response was 50.9% (active).
The figure for `O=C(Nc1ccc(NC(=O)c2cccs2)cn1)c1ccco1` is 51.1% (active); for `CC1=NN(Cc2ccccc2)C(=O)/C1=C/c1ccc(N(C)C)cc1` it is 3.72%.
The result for `CCCNC(=O)Nc1ccccc1C(=O)Nc1ccc(OC)cc1` reads 2.17%.
`O=C(COc1ccc2c(c1)CCC2)N1CCN(c2ccc(F)cc2)CC1`: the max response was -1.09%.
The figure for `CCCCCCCC(=O)NC(Nc1ccccc1OC)C(Cl)(Cl)Cl` (stereo not given) is 1.89%.
Regarding `Cn1ncc(Br)c1C(=O)NCc1cccs1`, the max response is 2.99%.
The result for `CCCC[C@@H]1CN=C(N)N1CCc1cc(C(F)(F)F)cc(C(F)(F)F)c1` reads -4.84%.
For the compound `CC(C)(C)c1ccc(Cn2nnc3c(=O)[nH]c(C4CCCN(C(=O)c5ccco5)C4)nc32)cc1` (stereo not given), the max response was 4.58%.
The figure for `CCOC(=O)CSc1nnc(-c2cccc(Br)c2)o1` is -2.27%.
The result for `Cn1nccc1C(=O)NC1CCCc2c1cnn2-c1ccccc1F` (stereo not given) reads -0.344%.
The figure for `CCc1ccc(-c2cc(C)no2)cc1S(=O)(=O)NCCc1ccc(S(N)(=O)=O)cc1` is -3.78%.
Turning to `Nc1nc(NCC(=O)O)nc(N2CCCCCC2)c1[N+](=O)[O-]`, the max response was -3.03%.
For the compound `COc1ccc2c(c1OC)C(=O)N(c1ncn[nH]1)C2`, the max response is 2.6%.
The figure for `CS(=O)(=O)N(CC(=O)Nc1ccc(F)cc1F)c1cccc([N+](=O)[O-])c1` is 1.91%; for `C=C(C)C1CC=C(C)/C(=N\NC(=O)CNc2ccccc2OC)C1` (stereo not given) it is -1.85%; for `COc1cc(OC)c(C(=O)NC2CC(C)(C)NC(C)(C)C2)cc1OC` it is -1.33%.

The record behind these values is PubChem BioAssay AID2314 (National Center for Advancing Translational Sciences (NCATS), 2010).
